Laboratory results: paper PMC5540273 (PLoS ONE, 2017)

Tests used:
Conditions in all cases: concentration: 1 μM, replicates: in singlicate; n = 1
JNK1 = tested on: T1, JNK1
T1 construct: gene MAPK8

JNK2 = tested on: T2, JNK2
T2 construct: gene MAPK9

JNK3 = tested on: T3, JNK3
T3 construct: gene MAPK10

KIT-autoinhibited = tested on: KIT-autoinhibited
KIT = tested on: KIT
LATS1 = tested on: LATS1
LATS2 = tested on: LATS2
LCK = tested on: LCK
LIMK1 = tested on: LIMK1
LIMK2 = tested on: LIMK2
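Further: KINOMEscan kinase panel screen.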

| SMILES | %Inh (JNK1) [%] | %Inh (JNK2) [%] | %Inh (JNK3) [%] | %Inh (KIT-autoinhibited) [%] | %Inh (KIT) [%] | %Inh (LATS1) [%] | %Inh (LATS2) [%] | %Inh (LCK) [%] | %Inh (LIMK1) [%] | %Inh (LIMK2) [%] |
| --- | --- | --- | --- | --- | --- | --- | --- | --- | --- | --- |
| Cc1ccc(O)cc1Nc1cc(C(F)(F)F)nc2ccc(-c3ccncc3)cc12 [GW630823] | 0 | 0 | 0 | 0 | 14 | 0 | 0 | 14 | 21 | 15 |
| COc1ccc(NC(=O)c2ccc(-c3cc(-c4nnc(C)o4)ccc3C)cc2)cc1 [GW595885] | 20 | 17 | 12 | 0 | 64 | 0 | 0 | 18 | 3 | 0 |
| Cl.c1ccc(Cn2ncc3cc(Nc4ncnc5ccccc45)ccc32)cc1 [GW273749] | 5 | 5 | 0 | 0 | 4 | 0 | 0 | 15 | 0 | 75 |
| FC(F)(F)c1ccc(-c2nn3ncccc3c2-c2ccnc(Nc3cccc(C(F)(F)F)c3)n2)cc1 [GW828205] | 0 | 0 | 0 | 2 | 43 | 0 | 0 | 25 | 0 | 0 |
| Nc1nc(-c2ccccn2)c(-c2ccnc3ccccc23)s1 [GW548057] | 0 | 19 | 1 | 3 | 11 | 0 | 23 | 10 | 0 | 9 |
| COC(=O)c1cccc(NC(=O)NCCNc2ccnc(Nc3ccc(F)cc3)n2)c1 [GSK1379883] | 18 | 25 | 7 | 0 | 23 | 0 | 0 | 5 | 0 | 19 |
| Cn1ccc2ncnc(Nc3ccc(Oc4cccc(Cl)c4)c(Cl)c3)c21 | 8 | 0 | 0 | 0 | 24 | 44 | 0 | 0 | 0 | 6 |
| COC(=O)c1c(-c2ccccc2)c2cc(Cl)ccc2c(=O)n1Cc1ccc(S(C)(=O)=O)cc1 | 98.8 | 99.5 | 99.4 | 0 | 56 | 30 | 19 | 13 | 1 | 0 |
| Cn1cc(-c2ccc3c(c2)CCN3C(=O)Cc2cccc(C(F)(F)F)c2)c2c(N)ncnc21 [GSK2606414] | 1 | 0 | 0 | 0 | 87 | 0 | 0 | 20 | 0 | 9 |
| Nc1nccc2scc(-c3ccc4c(c3)CCN4C(=O)Cc3cc(F)ccc3F)c12 [GSK2587663] | 22 | 26 | 8 | 0 | 64 | 0 | 8 | 22 | 4 | 13 |
| CNc1nccc(-c2c(-c3ccc(F)cc3)ncn2C2CCN(C)CC2)n1 [SB-222903] | 0 | 69 | 43 | 0 | 0 | 2 | 0 | 0 | 0 | 0 |
